aSyn UTR act = Activators via SNCA 5'UTR binding, MLPCN; alpha-synuclein 5'UTR reporter, activators screen; activity score, % (tested at 7.5 µM), hits read low; 7.1% of 300,000 active; in the data active means activity score below about -60%
Each line names hits and unclear results; the compound was inactive in the other large screens. The list is a sample of the results.

Cc1ccc(O)c(NC(=O)c2ccc3c(c2)C(=O)N(CC(C)C)C3=O)c1	aSyn UTR act -112
COc1ccc(/C(C)=N/Nc2nc3ccccc3nc2C)cc1	aSyn UTR act -67
C/C(=N\Nc1ccc(C(=O)O)cc1)c1ccc2c(c1)Nc1ccccc1S2	aSyn UTR act -110
Cc1ccc(/C=C2\SC(=S)N(CCCC(=O)Nc3cccnc3)C2=O)cc1	none
c1ccc(-c2ccc(-c3csnn3)cc2)cc1	aSyn UTR act -131
Clc1ccccc1/C=C/c1ccnc2ccccc12	aSyn UTR act -109.2
CCCCC(=O)Nc1ccc2c(c1)nc1n2CCOC1	aSyn UTR act -77
CCOC(=O)CNC(=O)c1sc(NC(=O)c2cccc(F)c2)nc1C	aSyn UTR act -98
COc1ccc(C(=O)Nc2scc(-c3ccc(Cl)cc3Cl)c2C(N)=O)cc1	aSyn UTR act -237
CN(C)CCN(C(=O)c1ccc2c(c1)OCCO2)c1nc2c(Cl)cccc2s1	aSyn UTR act -97
Cc1cc(N2CCOCC2)nc2ccc(NC(=O)CCC(=O)N3CCN(c4ccccc4F)CC3)cc12	aSyn UTR act -127
CC1Cc2cc(-c3csc(N)n3)ccc2O1 (centres undefined)	aSyn UTR act -95
CCOc1ccc(-c2noc(-c3cccnc3)n2)cc1OC	aSyn UTR act -95
O=C1c2ccccc2C(=O)N1CCOc1ccccc1Br	aSyn UTR act -71
O=[N+]([O-])c1cccc(CSc2nc3ccccc3[nH]2)c1	aSyn UTR act -69.7
O=C(/C=C/c1cccs1)Nc1nccs1	aSyn UTR act -97
CCc1cc(C(=O)NNC(=S)Nc2cccc(C)c2)cs1	aSyn UTR act -130
Cc1cc(/C(N)=N/OC(=O)c2ccc(Cl)cc2)no1	aSyn UTR act -200.9
O=C(C[n+]1cc(-c2ccc(F)cc2)n2c1CCC2)Nc1nc(-c2ccccc2)cs1	aSyn UTR act -89.1
CN1CCN(Cc2nc(N)nc(Nc3ccc4c(c3)OCCO4)n2)CC1	aSyn UTR act -91
CCOC(=O)c1cc(-c2ccc(/C=C3/C(=O)N(c4ccc(C(=O)O)cc4)N=C3C)o2)ccc1Cl	aSyn UTR act -76
Cc1ccc(Nc2n[nH]c(C)c2[N+](=O)[O-])c(C)c1	aSyn UTR act -65.8
CCOc1ccc(Nc2cc(C)nc(-n3nc(C)cc3C)n2)cc1	none
Cc1ccc2nsnc2c1NC(=O)CCl	aSyn UTR act -82
COc1ccc(-c2ccc(-c3noc(C(C)C)n3)c(OC)n2)cc1	aSyn UTR act -96
Cc1ccc(/C=N/n2c(C)nc3ccccc3c2=O)s1	aSyn UTR act -90
Cc1sc2c(c1C)C(=O)NC(c1ccccc1F)N2 (centres undefined)	aSyn UTR act -114.7
Cn1c(=NC(=O)c2ccco2)sc2ccccc21	aSyn UTR act -126
CCC(=O)Oc1oc(-c2ccccc2)nc1C=Nc1ccccc1OC	aSyn UTR act -63
COC(=O)c1sc(NC(=O)/C=C/c2ccc(C)o2)nc1C	aSyn UTR act -65.4
CC(C)(C)c1ccc(N=C2SCC(=O)N2Cc2cccs2)cc1	aSyn UTR act -71.6
C/C(=N/NC(=O)c1cccs1)c1ccco1	aSyn UTR act -100
O=C(OCCOc1ccccc1)c1n[nH]c2ccccc12	aSyn UTR act -168.2
CC1=NN(c2ccc(C)cc2)C(=O)/C1=C\c1ccc(Br)s1	aSyn UTR act -65.5
CCc1ccc(NC(=O)c2ccc3nc(N)sc3c2)cc1	aSyn UTR act -131
Nc1ccc2nc3c(=O)n(C4CCCCC4)c(=O)[nH]c3nc2c1	aSyn UTR act -130.2
Cc1ccc(C(=O)N/N=C\c2ccc(-c3ccc(Cl)c(Cl)c3)o2)cn1	aSyn UTR act -66
CC(=O)c1ccc(Nc2ncnc3c2oc2ccccc23)cc1	aSyn UTR act -90
CCN1CCN(Cc2ccc(NC(=O)c3cc(NC(=O)c4cc(-c5ccc(OC)cc5)n[nH]4)cc(OC)c3)cc2C(F)(F)F)CC1	none
COCCCNC(=O)/C=C1\Sc2ccccc2N(Cc2ccccc2F)C1=O	aSyn UTR act -93.6
CCC(=O)NCCc1nc2cc(NC(=O)c3cccc([N+](=O)[O-])c3)ccc2n1C	aSyn UTR act -70
O=[N+]([O-])c1ccc(Cl)c(/C=N/n2c(-c3ccncc3)n[nH]c2=S)c1	aSyn UTR act -77.7
O=C(Nc1ccnc(-c2cccnc2)n1)c1ccc(Cl)c(Cl)c1	aSyn UTR act -63
COc1ccc(OC)c(-c2csc(NC(=O)c3ccc(F)cc3)n2)c1	aSyn UTR act -201.7
C=CCOC(=O)c1[nH]c2c(c1C)C(=O)CC(c1ccco1)C2 (centres undefined)	none
CCOC(=O)c1ccc(NCc2nc3ccccc3n2C)cc1	aSyn UTR act -172
O=c1[nH]c2cc3c(cc2cc1CN(Cc1nnnn1C1CCCC1)C1CCCC1)OCCO3	aSyn UTR act -79.3
C/C(=N\Nc1nc(N)cc(Cl)n1)c1ccc(F)cc1	aSyn UTR act -71.1
Cc1ccc(NC(=S)Nc2ccc3cn[nH]c3c2)cc1	aSyn UTR act -83
C/C(=N/NC(=O)c1cccc(N2CCCC2=O)c1)c1ccncc1	aSyn UTR act -166
COc1ccc(N/N=C(C)/C(=N/O)C(=O)Nc2ccccc2)cc1	aSyn UTR act -87
Cc1cc(C(=O)CSc2nnc(-c3cccnc3)n2-c2ccccc2)c(C)n1CC1CCCO1 (centres undefined)	aSyn UTR act -77.7
CC1Cc2ccccc2N1C(=O)COc1ccc2c(c1)OCO2 (centres undefined)	aSyn UTR act -91
Cc1cc(/C=N/NC(=O)c2cccc(F)c2)c(C)n1-c1ccccc1	aSyn UTR act -152
Cc1cccc2cc(/C=N/Nc3ccc(C(=O)O)cc3)c(Cl)nc12	aSyn UTR act -196.6
COc1ccccc1C(=O)Nc1cc2ccccc2oc1=O	aSyn UTR act -172
O=C(NC1CC1)c1ccc(-c2nc3ccccc3s2)s1	none
Oc1ccc(/C=N/Nc2cccc(Cl)n2)c(O)c1	aSyn UTR act -244
COc1ccccc1NC(=S)NNC(=O)c1ccccc1	aSyn UTR act -101.4
COc1ccc(CCNC(=O)C2CC(c3cccc([N+](=O)[O-])c3)=NO2)cc1 (centres undefined)	aSyn UTR act -112
COc1ccc(-c2csc(NCc3ccco3)n2)cc1	aSyn UTR act -160
COC(=O)c1cc(=O)n(Cc2ccc3c(c2)OCO3)c(=Nc2ccc(F)c(Cl)c2)s1	aSyn UTR act -66
CC(=O)Nc1ccc(-c2cn3ccsc3n2)cc1	aSyn UTR act -71.3
O=C(/C=C/c1ccccc1Cl)NCc1cccs1	aSyn UTR act -101
Cc1ccc(-c2ccc(C3C(C#N)=C(N)Oc4n[nH]c(C)c43)o2)cc1 (centres undefined)	aSyn UTR act -107
C/C(=N\NC(=O)c1ccccc1)c1ccc(N2CCCCC2)cc1	aSyn UTR act -86.3
COc1cccc2cc(C(=O)Nc3ccccc3C)/c(=N/O)oc12	aSyn UTR act -114.5
CC(=O)c1ccc(N/C=C\C(=O)c2ccc(C)cc2)cc1	aSyn UTR act -211
O=C1c2ccccc2S(=O)(=O)N1CC1CC(c2ccccc2Cl)=NO1 (centres undefined)	aSyn UTR act -81
CCOC(=O)C(=O)N(Nc1ccc(C)cc1)c1ccc(C)cc1	aSyn UTR act -178
O=C(CSc1ncccn1)c1ccccc1Br	aSyn UTR act -64.5
COc1ccc(/C(N)=N/OC(=O)c2ccco2)cc1	none
COc1ccc(NC(=O)C(=O)c2cn(CC(=O)N3CCCC3)c3ccccc23)c(OC)c1	aSyn UTR act -86
CC(C)OC(=O)CSc1nc2cc3c(cc2cc1C#N)OCO3	aSyn UTR act -149
COc1ccc(C(=O)NC(=O)COC(=O)c2ccc3ncsc3c2)cc1	aSyn UTR act -82
CC(=O)c1cccc(NC(=O)CN2C=NS(=O)(=O)c3ccc(C)cc32)c1	aSyn UTR act -124
COc1ccc(CN2CCN(c3nc4ccccc4s3)CC2)cc1	aSyn UTR act -69
CCN1CCN(Cc2ccccc2NC(=O)Nc2ccc(C)cc2)CC1	aSyn UTR act -170
C=CCN1C(=O)c2cccc3c(N4CCCCC4)ccc(c23)C1=O	aSyn UTR act -66
CC(C)Cc1ccc(/C=C/C(=O)N2CCOCC2)cc1	aSyn UTR act -161
c1ccc2c(NCCc3c[nH]c4ccccc34)c3ccccc3nc2c1	aSyn UTR act -549
O=C1CCCc2c1sc1nc3n(c(=O)c21)CCCCC3	aSyn UTR act -107

High-throughput results as filed in PubChem.
